Shown are actives, neighbours in structure and some others; about 8% of the full set was active somewhere.
Coupling enz: qHTS Assay for Inhibitors of Fructose-1,6-bisphosphate Aldolase from Giardia Lamblia: Coupling assay counterscreen | coupling enzyme system counterscreen, AmpLite Red fluorescence | activity change, negative = inhibition, % at 58.2 µM, hits read low | 0.67% of 290,000 active; in the data active = activity change below about -30%
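Counterscreen lacking aldolase: glyceraldehyde-3-phosphate coupling-enzyme reagent preincubated 10 min at RT with compound (at 57.5 uM final), then substrate/coupling system with AmpLite Red added; fluorescence read at 525/598 nm after 20 min RT.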
RORgamma inh: qHTS for inhibitors of ROR gamma transcriptional activity. Nuclear receptor ROR-gamma (Mus musculus), P51450. Drosophila S2 Gal4-RORgamma UAS-luciferase reporter, 20 h. Potency, µM (doses to about 53.6 µM), actives largely listed as inhibitors. 5.4% of 310,000 active. AID 2551, 2010; also: nearly all actives have a fitted effect of over 60% in size
Target sequence (P51450 whole entry, looked up, the tested form may be a part): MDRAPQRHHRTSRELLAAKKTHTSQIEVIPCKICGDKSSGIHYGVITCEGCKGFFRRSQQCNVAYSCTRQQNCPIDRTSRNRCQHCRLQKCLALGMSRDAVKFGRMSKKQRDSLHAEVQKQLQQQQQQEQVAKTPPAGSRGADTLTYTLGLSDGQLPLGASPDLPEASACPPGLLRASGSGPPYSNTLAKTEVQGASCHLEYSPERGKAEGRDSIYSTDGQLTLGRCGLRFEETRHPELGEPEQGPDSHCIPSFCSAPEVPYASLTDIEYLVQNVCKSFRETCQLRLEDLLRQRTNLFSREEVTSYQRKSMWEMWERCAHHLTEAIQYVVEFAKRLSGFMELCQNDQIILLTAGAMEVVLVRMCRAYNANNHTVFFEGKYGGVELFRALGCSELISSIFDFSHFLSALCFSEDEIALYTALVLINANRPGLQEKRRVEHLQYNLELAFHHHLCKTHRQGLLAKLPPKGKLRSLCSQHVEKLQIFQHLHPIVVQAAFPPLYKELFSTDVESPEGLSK
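Read-out: Photinus luciferase luminescence; inhibitors lower reporter signal. Insect Schneider cells with Gal4-ROR gamma fusion under metallothionein promoter, UAS reporter; 700 uM final copper sulfate induction, 20 hr, ambient temperature.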
VP16 counter: VP16 counterscreen qHTS for inhibitors of ROR gamma transcriptional activity; 3.5% of 310,000 active; Drosophila S2 Gal4-VP16 UAS-luciferase, luminescence, 20 h; Potency, µM (doses to about 53.6 µM), most hits filed as inhibitors;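 also: Gal4-VP16 expression switched on by copper sulfate through the metallothionein promoter; nearly all actives have a fitted effect of over 50% in size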
TSHR antag: Antagonists of the Thyroid Stimulating Hormone Receptor: HTS campaign; Thyrotropin receptor (Homo sapiens), P16473; TSHR-expressing cells, TSH-stimulated cAMP HTRF, 2 h; active compounds read low; activity change, negative = inhibition, % at 11.5 µM; 0.2% of 330,000 active;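 active = activity change below a set negative limit, meaning inhibition stronger than a set level, cut at about -70% in these data; inconclusive = activity change between two set negative limits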
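Antagonism was scored as loss of TSH-driven cAMP in TSHR cells, stimulated with 4nM TSH (EC80) for 2 hours at 37 deg C and detected by homogeneous HTRF competition immunoassay.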
ELG1 DNA repair: qHTS screen for small molecules that inhibit ELG1-dependent DNA repair in human embryonic kidney (HEK293T) cells expressing luciferase-tagged ELG1 | 2.3% of 330,000 active | Potency, µM (series often up to 46.1 µM), actives largely listed as inhibitors | HEK293T ELG1-luciferase reporter, luminescence, 16 h; DNA damage induced by 5-fluorouridine; also: nearly all actives have a fitted effect of over 55% in size
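In this reporter screen, reduction of luminescence relative to DMSO vehicle indicated activity. Compounds and 5-fluorouridine were added together to 2,000 cells per well, incubated for 16 hr at 37 °C, then developed with ONE-Glo.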
Of the large screens only hits and unclear results are named; the others gave an inactive call. Unless noted, calls follow the shape of the dose curve; as a rule, active = well fitted curve in the direction sought with a large enough effect; inconclusive = small, poorly fitted or top-dose-only effect, or another doubt; inactive = no such curve, though single readings can be large; an effect the other way counts as inactive or inconclusive.

CCC(C)c1ccc(NC(=S)N2CCN(S(C)(=O)=O)CC2)cc1 (stereo not given)	none
CCC(=O)N(C)CCc1cc2c(c(OC)c1/C=N/NC(=O)[C@H]1C[C@@H]1c1ccccc1)OCO2	ELG1 DNA repair inconclusive
CN1CCN(C(=S)c2cn(Cc3ccc(F)cc3)c3ccccc23)CC1	RORgamma inh inconclusive
Nc1ncnc(Sc2ccccc2)c1[N+](=O)[O-]	RORgamma inh 10µM, VP16 counter inconclusive, ELG1 DNA repair inconclusive
CC(C)CCNC(=O)C(=O)NC1CCCC1	ELG1 DNA repair inconclusive
O=C(O)[C@H]1C[C@@H](CP(=O)(O)O)CCN1	none (no result: TSHR antag, ELG1 DNA repair)
CC1=NN(c2nc3ccccc3[nH]2)C(=O)/C1=C/N(C)C	RORgamma inh 5.01µM, VP16 counter inconclusive
O=C(O)c1ccc(-n2c(-c3ccccc3)n[nH]c2=S)cc1	none
O=c1c(-c2ccco2)[n+]([O-])c2ccccc2n1OCc1ccccn1	none
COc1ccc(Cl)cc1S(=O)(=O)Nc1ccc2c(c1)n(C)c(=O)n2C	ELG1 DNA repair inconclusive
Cc1ccn(Cc2n[nH]c(=S)n2Cc2ccccc2)n1	none
Cc1ccc(C(=O)NC(=S)N2CCN(C(=O)OC(C)(C)C)CC2)cc1Br	RORgamma inh 0.631µM, VP16 counter 1.12µM, ELG1 DNA repair inconclusive
O=C(CSc1nnc(-c2cccnc2)o1)c1cc2ccccc2oc1=O	RORgamma inh inconclusive, VP16 counter 3.98µM
COC(=O)N1C(=O)[C@@](c2ccccc2)(C2CCCC2)N1C(=O)OC	RORgamma inh 11µM
CCC(/C=C/C(C)C1CCC2C3CC=C4CC(O)CC[C@@]4(C)C3CC[C@@]12C)C(C)C (stereo not given in full)	none (no result: TSHR antag, ELG1 DNA repair)
COc1cc(C(=O)OCC(=O)Nc2nnc(-c3ccccc3)o2)cc(OC)c1OC	none (no result: Coupling enz, RORgamma inh, VP16 counter, TSHR antag)
O=C(OCc1c(-c2ccccc2)ncc2ccccc12)c1cccc(Br)c1	ELG1 DNA repair 9.2µM (no result: Coupling enz, RORgamma inh, VP16 counter)
Cn1cc(/C=C2\SC(=O)NC2=S)c2ccccc21	RORgamma inh 2.5µM, VP16 counter 6.3µM
COC(=O)C1C(=O)C2=C(CC1C)NC(C)=C(C(=O)OCCOc1ccccc1)C2c1ccc(C)o1 (stereo not given)	ELG1 DNA repair 23µM
O=C1OCCC1Sc1nnc(-c2ccccc2)o1 (stereo not given)	none
Cc1ccc(Nc2nc3ccccc3c(=O)s2)cc1	RORgamma inh 6.31µM, VP16 counter 11.2µM
CC(C)(C)c1ccc(OCCCn2ccnc2)cc1	VP16 counter 25.1µM
O=C(COc1cccc2cccnc12)Nc1nccs1	RORgamma inh inconclusive, VP16 counter 17.8µM, ELG1 DNA repair inconclusive
CN(CC[C@@H](Oc1ccc(-c2ccccc2)cc1)c1ccc(F)cc1)CC(=O)O	none (no result: TSHR antag, ELG1 DNA repair)
CC1CCCCN1CCNC(=O)c1ccc2c(=O)n(Cc3ccc(Cl)cc3)c(=S)[nH]c2c1 (stereo not given)	RORgamma inh 11µM, VP16 counter inconclusive, ELG1 DNA repair inconclusive (no result: Coupling enz)
C/C(=N\NC(=O)c1nnn(-c2nonc2N)c1CN(C)c1ccccc1)c1ccccc1O	RORgamma inh 1.6µM, VP16 counter 4µM, ELG1 DNA repair inconclusive
O=C(NC1CCCCC1)c1ccc(CNc2nc(=S)[nH]c3ccccc23)cc1	RORgamma inh 13µM, ELG1 DNA repair inconclusive
COC(=O)/C(=C/c1c[nH]c2ccccc12)NC(C)=O	none
COc1ccc(-n2c(=S)[nH]c3cc(C(=O)N4CCN(c5ccccc5)CC4)ccc3c2=O)cc1	RORgamma inh 10µM, VP16 counter inconclusive
CCOC(=O)c1cc(C(=O)OCC)cc(-n2cc(O)c(C(=O)OCC)n2)c1	RORgamma inh inconclusive, VP16 counter 11µM (no result: Coupling enz)
COC(=O)[C@@H]1C[C@@H]2CC[C@@H](O)C[C@@H]2N1Cc1ccc(N2CCOCC2)cc1	none (no result: TSHR antag, ELG1 DNA repair)
CN(Cc1ccccc1)S(=O)(=O)c1ccc(NC(=S)NC(=O)C2CCCC2)cc1	RORgamma inh 5µM, VP16 counter inconclusive, ELG1 DNA repair 16µM
COc1c(C)cc(S(=O)(=O)NCCN2CCOCC2)c(C)c1C	none
N#Cc1ncc(Cc2ccccc2)nc1C#N	VP16 counter 14.1µM
COc1cccc(-c2c(C(=O)N/N=C/c3ccsc3)nnn2-c2nonc2N)c1	VP16 counter inconclusive
O=C(Nc1cccc(-n2cccn2)c1)C1CCCN(Cc2cccc(F)c2F)C1 (stereo not given)	ELG1 DNA repair inconclusive (no result: Coupling enz)
Nc1ccc(C(=O)N/N=C\C=C\c2ccc([N+](=O)[O-])cc2)cc1	none
Oc1ccc(Cl)cc1-c1cc(-c2ccccc2)n[nH]1	RORgamma inh 1.41µM, VP16 counter 4.47µM
Cc1cnc(C(=O)N2CCN(S(=O)(=O)c3cccc(Br)c3)CC2)cn1	none (no result: Coupling enz, RORgamma inh, VP16 counter)
Fc1ccc(NC(=S)NCCc2ccc(Cl)cc2)cc1	RORgamma inh 1.12µM, VP16 counter 3.16µM, ELG1 DNA repair inconclusive
COc1ccc(Cc2nnc(SCc3ccc([N+](=O)[O-])cc3)o2)cc1	ELG1 DNA repair 23.1µM
CC(C)N1CCN(Cc2cc3ccccc3[nH]2)CC1CCO (stereo not given)	ELG1 DNA repair inconclusive
O=[N+]([O-])c1c(Nc2ccc(O)cc2)cc(Cl)c2nonc12	RORgamma inh 5.6µM, VP16 counter 4.5µM, TSHR antag -102, ELG1 DNA repair inconclusive
Nc1cc(=O)[nH]c(SCC(=O)Nc2ccc(N3CCCCC3)cc2)n1	none (no result: Coupling enz, RORgamma inh, VP16 counter)
CC(=O)OC1CC[C@]2(C)C(CC[C@@]3(C)C2C(=O)C=C2C4C(C)C(C)CC[C@@]4(C(=O)O)CCC23C)C1(C)C (stereo not given in full)	RORgamma inh 0.63µM (no result: TSHR antag, ELG1 DNA repair)
COc1cccc(C(=O)NN/C(C)=C/C(=O)C(F)(F)C(F)(F)C(F)(F)F)c1	RORgamma inh 13µM, VP16 counter 13µM, ELG1 DNA repair inconclusive
COc1ccc(/C=N/NC(=O)c2nc(-c3ccccc3)n(-c3ccccc3)n2)c(O)c1	RORgamma inh 2.2µM, VP16 counter 6.3µM
O=C(NNC(=O)c1ccccc1Cl)c1ccccc1Cl	none
Cc1ccc(-n2c(=S)[nH]c3[nH]ncc3c2=O)cc1	RORgamma inh inconclusive
CCOC(=O)c1c(C)[nH]c(C)c1C(=O)CSc1nc2ccccc2c(=O)n1-c1ccccc1C	RORgamma inh inconclusive, ELG1 DNA repair 23.1µM
COc1ccc(-c2[nH]ncc2/C=N\NC(=O)c2ccc(Br)o2)cc1OC	none (no result: Coupling enz)
CCOc1ccc(C2NC(=O)C(C#N)=C(S)N2c2ccc(C)cc2)cc1OC (stereo not given)	RORgamma inh 14µM, VP16 counter inconclusive
Cc1ccc(-c2nnnn2C2C/C(=N\NC(N)=S)C3OCC2O3)cc1 (stereo not given)	RORgamma inh 10µM, VP16 counter inconclusive
Cc1ccccc1OCC(=O)Nc1ccccc1-c1ccccc1NC(=O)COc1ccccc1C	RORgamma inh inconclusive
COc1ccc(C(=O)N/N=C/c2ccc(OC)c(OS(=O)(=O)c3ccccc3)c2)cc1	ELG1 DNA repair inconclusive
